Molecules are shown by their SMILES. In all, about 64,000 compounds went through this assay and about 220 (0.34%) were called active. What follows is part of a selection rich in actives, with near analogues and random picks from the rest. Unmarked numbers belong to inactive results.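 How the source made its calls: active means inhibition above 50%; inactive means the rest.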

This assay deals with Heat shock protein HSP 90-alpha (Homo sapiens) (UniProt P07900). In words: Hsp90 geldanamycin-site probe displacement – cell lysate, fluorescence polarization, NCI-N417 lysate, primary screen (AID 429).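 Further: 0% = tracer plus lysate wells and 100% = tracer alone without lysate.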 The settings on record: NCI-N417 lysate Hsp90, Cy3B-geldanamycin FP displacement; at 30 µM; active compounds read high.
For the molecule `Cc1ccc(F)cc1NC(=O)Cc1nn(C)c(=O)c2ccccc12`, the inhibition was -2.07%.
The value for `Nc1ccc2c3c(cccc13)C(=O)NC2=O` was 7.71%.
The value for `CCCn1c(=O)c2ccccc2n2c(SCC(=O)/C(C#N)=C(\C)N)nnc12` was -5.05%; that for `Cc1noc(C)c1S(=O)(=O)N(CC(=O)Nc1ccc2c(c1)OCCO2)c1ccc(C(C)C)cc1` was -1.54%; that for `CCCC(=O)N(CCc1ccccc1)Cc1nc2ccccc2c(=O)[nH]1` was -3.96%.
The same measure for `CCOc1ccc(CCNC(=O)C2CCN(c3ccc(N4CCOCC4)nn3)CC2)cc1OCC`: -1.25%; for `Nc1cc(O)cc2cccnc12`: 150% (active); for `CN(C)c1nc(N)nc(CSc2nnnn2-c2cccc3ccccc23)n1`: -1.24%.
`CCCn1c(=O)c2[nH]c(-c3ccc(OCC(=O)NCCN)cc3)nc2n(CCC)c1=O`: the inhibition is -4.59%.
The same measure for `COc1cc2c(cc1OC)C(c1ccncc1)CC(=O)N2` (configuration not stated): -0.47%; for `Cc1ccc(S(=O)(=O)N(C)CC(=O)NC2CCCC2)cc1`: -0.25%; for `Cn1c(=O)[nH]c(=O)c2c1nc(Br)n2CCCCSc1nc2ccccc2o1`: 2.94%.
The same measure for `CC(=O)C1=C(O)C(=O)N(c2ccc(S(N)(=O)=O)cc2)C1c1ccccc1F` (configuration not stated): -1.25%; for `CC(C)C(c1nnnn1C1CCCC1)N1CCN(c2ccccc2F)CC1` (configuration not stated): -0.85%.
The value for `O=C(CCC(=O)c1cccs1)NCc1ccccc1` was -2.27%.
`CC(=O)Oc1cc2c(C(=O)NCCN3CCOCC3)c(C)oc2c2ccccc12`: the inhibition is 91% (active).
The same measure for `O=C(NCc1cn2ccsc2n1)Nc1cccc(Cl)c1`: -4.35%.
The value for `Cc1ccnc(N2C(=O)c3ccccc3C2Nc2ccc3c(c2)OCCO3)c1` (configuration not stated) was 1.75%.
The value for `COc1cc(OC)cc(-c2nc3nc(C)c(CCC(=O)NCc4ccco4)c(C)n3n2)c1` was 1.84%; that for `CCN(CC)S(=O)(=O)c1ccc(C(=O)Nc2cc(Br)cc3cccnc23)cc1` was 1.06%; that for `O=C(O)c1cscn1` was -1.54%.
`CCOc1ccccc1C1CC(c2ccccc2)Nc2nc(N)nn21` (configuration not stated): the inhibition was 0.5%.
Turning to `Cc1ccc(NC(=O)CS(=O)CC(=O)N(c2ccccc2)C(C)C(=O)NC2CCCC2)cc1` (configuration not stated), the inhibition was -0.1%.
The same measure for `Cc1noc(C)c1C(=O)NC(C)c1ccc2c(c1)OCO2` (configuration not stated): -9.41%; for `CCSc1nc2c(c(=O)[nH]1)C(c1cccnc1)C(C(=O)OC(C)C)=C(C)N2` (configuration not stated): -0.2%; for `C=CC1(C)CC(=O)C2(O)C(C)(O1)C(OC(C)=O)C(O)C1C(C)(C)CCC(O)C12C` (configuration not stated): -0.45%.
Regarding `COc1ccc(-c2nc(CS(=O)CC(=O)N3CCc4ccccc4C3)c(C)o2)cc1` (configuration not stated), the inhibition was 0.64%.
The value for `COc1ccc(C2CC(c3ccc(C)cc3)Nc3ncnn32)cc1` (configuration not stated) was -1.24%; that for `O=C(NCCCN1CCN(Cc2ccccc2)CC1)C1CCN(S(=O)(=O)N2CCCC2)CC1` was -1.77%; that for `CCn1cc(C(=O)N2CC=C(c3ccccc3)CC2)c(=O)c2ccc(C)nc21` was -3.28%.
The same measure for `CCOC(=O)C1CCN(C(=O)COc2cc(C)c(Br)c(C)c2)CC1`: -0.95%; for `Cc1ccc(C(=O)O)cc1S(=O)(=O)NCC1CCCO1` (configuration not stated): 77.4% (active).
Regarding `O=C(c1ccco1)N1CCN(C(=O)C2CC(c3ccc(Cl)c(Cl)c3)=NO2)CC1` (configuration not stated), the inhibition was -2.91%.
The value for `COc1cccc(C2/C(=C(/O)c3ccc(F)cc3)C(=O)C(=O)N2CCN(C)C)c1` (configuration not stated) was -1.56%; that for `O=C(CCc1ccccc1)Nc1ccc(NC(=O)C2CC2)nc1` was -2.83%.
The value for `O=C(CN(c1ccc2c(c1)OCCO2)S(=O)(=O)c1ccccc1)Nc1ccc2c(c1)OCO2` was 31.2%; that for `O=C(c1ccco1)N1CCN=C1SCc1cccc(Cl)c1` was -5.15%.
The value for `CSCCC(NS(=O)(=O)/C=C/c1ccccc1)C(=O)N1CCC(C)CC1` (configuration not stated) was 0.46%; that for `Cc1coc2c(O)cc3c(c12)OC1(N2CCCCC2)C(=O)NCCCC31` (configuration not stated) was 96.8% (active); that for `CS(=O)(=O)NCc1ccc(C(=O)NCc2ccccc2)cc1` was -1.87%.
As for `O=c1nc2s/c(=C\c3ccco3)c(=O)n2nc1Cc1ccccc1`, the inhibition is -6.3%.
`O=S(=O)(NCC1CCCO1)c1ccc2ccccc2c1` (configuration not stated): the inhibition was -3.52%.
The same measure for `CSCC[C@H](NC(=O)NCCc1ccc(F)cc1)C(=O)O`: -0.8%; for `CCN(CC)C(=O)CSc1nnc(-c2ccc(S(=O)(=O)NCc3ccccc3Cl)cc2)o1`: 1.83%.
The same measure for `C#CCCCNc1cc(OC)cc2cccnc12`: -1.17%.
The same measure for `COc1ccc(Cl)cc1S(=O)(=O)Nc1cccc(C(=O)O)c1`: -0.7%; for `CCOC(=O)N1CCN(C(=O)c2nn(-c3ccc(C)cc3)c(=O)c3c2c2ccccc2n3C)CC1`: -3.87%; for `CC[C@@H]1Cc2cc(O)ccc2C2=C1c1ccc(O)cc1C[C@H]2CC`: 14.4%.
Take `COc1ccccc1NC(=O)CSc1nnc(Cn2nnc(-c3ccccc3)n2)n1-c1ccccc1`: the inhibition was 2.15%.
The value for `O=c1cc(CSc2ccc(Cl)cc2)nc(N2CCOCC2)[nH]1` was -2.37%.
For the molecule `CCOC(=O)C1=C(CC)Nc2ccccc2N=C1NC(=O)c1cccc(S(=O)(=O)N2CCCC2)c1`, the inhibition was -3.82%.
The same measure for `N#C/C(=C\c1ccc(O)c(O)c1)C(=O)NCc1ccccc1`: 77.1% (active); for `O=C(CCN1C(=O)c2ccccc2C1=O)NCCN1CCOCC1`: -1.37%; for `C=C(C)c1cccc(C(C)(C)NC(=O)N2CCN(c3ncccn3)CC2)c1`: 1.26%.
With `CCOc1ccc(N(CC(=O)NCc2ccc(OC)cc2)S(=O)(=O)c2c(C)noc2C)cc1`, the inhibition is -5.24%.
Take `CC1OC2C(OC1C)N(S(C)(=O)=O)CCN2S(C)(=O)=O` (configuration not stated): the inhibition is -2.81%.
The same measure for `Nn1c(SCC(=O)NC(=O)NC2CCCC2)nnc1-c1ccccc1F`: -5.58%.

For the origin of these results see PubChem BioAssay AID429 (Emory University Molecular Libraries Screening Center, 2006).
